# Experimental data as given in PubChem BioAssay (EPA / NIEHS).
# Records with an inconclusive call do not appear. The source made the active and inactive calls. How the source made its calls: active means hit-call score of the fitted dose curve at least 0.9, where 1 is the maximum; inconclusive means response in the unintended direction; inactive means score below 0.9.
# What was measured:
# [1] = molecular target: Glycogen synthase kinase-3 beta (Homo sapiens) (UniProt P49841); assay: NVS_ENZ_hGSK3b: NovaScreen (NVS) Enzymatic Assay for human Glycogen Synthase Kinase-3 beta (GSK3b) (AID 2283165)
# Chain of Glycogen synthase kinase-3 beta (Homo sapiens) (P49841 whole entry, looked up): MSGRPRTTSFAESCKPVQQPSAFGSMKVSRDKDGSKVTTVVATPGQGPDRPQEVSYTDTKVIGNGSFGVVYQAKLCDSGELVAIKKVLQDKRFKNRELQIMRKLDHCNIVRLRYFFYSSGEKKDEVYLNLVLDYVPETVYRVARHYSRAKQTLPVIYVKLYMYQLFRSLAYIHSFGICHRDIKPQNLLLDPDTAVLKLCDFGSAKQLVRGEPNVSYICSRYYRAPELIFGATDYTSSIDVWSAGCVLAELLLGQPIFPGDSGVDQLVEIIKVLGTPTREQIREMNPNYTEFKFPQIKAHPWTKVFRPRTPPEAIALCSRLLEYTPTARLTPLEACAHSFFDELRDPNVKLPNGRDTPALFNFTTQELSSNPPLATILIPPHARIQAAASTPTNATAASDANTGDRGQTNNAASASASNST
# Procedure, shortened: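 Recombinant enzyme with specific fluorescent substrate, 1 h, product separated by electrophoretic mobility shift. Primary duplicate screen at 25 uM; actives (e.g. 30% inhibition) followed in singleton concentration-response to 50 uM. Signal loss fitted versus DMSO.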
# [2] = molecular target: human c-Jun N-terminal Kinases (JNK2), MAPK9 (gene 5601) (UniProt P45984); assay: NVS_ENZ_hJNK2: NovaScreen (NVS) Enzymatic Assay for human c-Jun N-terminal Kinases (JNK2) (AID 2283171)
# Chain of human c-Jun N-terminal Kinases (JNK2), MAPK9 (gene 5601) (P45984 whole entry, looked up): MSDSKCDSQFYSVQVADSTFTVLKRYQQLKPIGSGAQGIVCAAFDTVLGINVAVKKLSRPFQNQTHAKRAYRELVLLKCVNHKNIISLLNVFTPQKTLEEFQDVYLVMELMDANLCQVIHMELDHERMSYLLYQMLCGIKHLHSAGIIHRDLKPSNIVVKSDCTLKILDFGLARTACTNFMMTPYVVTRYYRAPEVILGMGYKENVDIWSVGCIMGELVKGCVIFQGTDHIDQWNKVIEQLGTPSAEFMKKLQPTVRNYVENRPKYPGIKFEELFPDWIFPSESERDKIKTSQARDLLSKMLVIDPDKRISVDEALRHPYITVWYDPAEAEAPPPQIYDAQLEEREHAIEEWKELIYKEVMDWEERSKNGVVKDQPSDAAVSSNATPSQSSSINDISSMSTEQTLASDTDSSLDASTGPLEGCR
# Procedure, shortened: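 Chemicals first tested in duplicate at 25 uM, then in singleton concentration series up to 50 uM, against extracted JNK2 enzyme. Activity loss read by fluorescence with mobility-shift separation 1 h post-dose; DMSO baseline.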
# [3] = molecular target: Mitogen-activated protein kinase 3 (Homo sapiens) (UniProt P27361); assay: NVS_ENZ_hMAPK3: NovaScreen (NVS) Enzymatic Assay for human Mitogen-Activated Protein Kinase 3 (MAPK 3) (AID 2283177)
# Chain of Mitogen-activated protein kinase 3 (Homo sapiens) (P27361 whole entry, looked up): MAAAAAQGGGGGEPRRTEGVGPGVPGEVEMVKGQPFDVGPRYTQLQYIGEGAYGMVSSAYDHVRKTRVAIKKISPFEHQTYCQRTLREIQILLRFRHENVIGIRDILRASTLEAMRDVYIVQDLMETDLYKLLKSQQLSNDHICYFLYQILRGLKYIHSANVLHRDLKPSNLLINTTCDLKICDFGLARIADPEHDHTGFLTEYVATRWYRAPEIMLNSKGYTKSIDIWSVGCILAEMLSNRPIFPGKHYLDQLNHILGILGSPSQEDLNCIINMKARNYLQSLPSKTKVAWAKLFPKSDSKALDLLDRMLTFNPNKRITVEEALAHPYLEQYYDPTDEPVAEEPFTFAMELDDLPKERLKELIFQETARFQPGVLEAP
# Procedure, shortened: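 Chemicals were first tested in duplicate at 25 uM, with hits re-run as concentration series (max 50 uM). Recombinant enzyme activity, measured 1 h post-dose in a cell-free format, was read by fluorescence/mobility shift relative to DMSO.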
# [4] = molecular target: Serine/threonine-protein phosphatase PP1-alpha catalytic subunit (Homo sapiens) (UniProt P62136); assay: NVS_ENZ_hPPP1CA: NovaScreen (NVS) Enzymatic Assay for human Protein Phosphatase 1 Aatalytic subunit Alpha (PPP1CA) (AID 2283200)
# Procedure, shortened: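 Chemicals were first screened in duplicate at 25 uM, and those passing threshold (e.g. 30% inhibition) were run as concentration series to 50 uM. Cell-free recombinant protein, 1.33 h read, fluorescent substrate/product mobility-shift detection, normalised to DMSO.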
# [5] = molecular target: Collagenase 3 (Homo sapiens) (UniProt P45452); assay: NVS_ENZ_hMMP13: NovaScreen (NVS) Enzymatic Assay for human Matrix Metalloproteinase-13 (MMP13) (AID 2283182)
# Procedure, shortened: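 Recombinant MMP13 cleaving fluorescent substrate, cell-free, measured 1 h after dosing. Primary duplicate screen at 25 uM; actives tested in concentration-response up to 50 uM; loss of signal relative to DMSO.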
# [6] = molecular target: human Matrix Metalloproteinase-2 (MMP2), MMP2 (gene 4313) (UniProt P08253); assay: NVS_ENZ_hMMP2: NovaScreen (NVS) Enzymatic Assay for human Matrix Metalloproteinase-2 (MMP2) (AID 2283184)
# Procedure, shortened: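 Compounds first screened in duplicate at a single 25 uM, with actives followed up in concentration series. Recombinant human MMP2 cleaves a fluorogenic substrate; fluorescence taken at 1 h, inhibition fitted relative to DMSO.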
# [7] = molecular target: human Matrix Metalloproteinase-3 (MMP3), MMP3 (gene 4314) (UniProt P08254); assay: NVS_ENZ_hMMP3: NovaScreen (NVS) Enzymatic Assay for human Matrix Metalloproteinase-3 (MMP3) (AID 2283185)
# Chain of human Matrix Metalloproteinase-3 (MMP3), MMP3 (gene 4314) (P08254 whole entry, looked up): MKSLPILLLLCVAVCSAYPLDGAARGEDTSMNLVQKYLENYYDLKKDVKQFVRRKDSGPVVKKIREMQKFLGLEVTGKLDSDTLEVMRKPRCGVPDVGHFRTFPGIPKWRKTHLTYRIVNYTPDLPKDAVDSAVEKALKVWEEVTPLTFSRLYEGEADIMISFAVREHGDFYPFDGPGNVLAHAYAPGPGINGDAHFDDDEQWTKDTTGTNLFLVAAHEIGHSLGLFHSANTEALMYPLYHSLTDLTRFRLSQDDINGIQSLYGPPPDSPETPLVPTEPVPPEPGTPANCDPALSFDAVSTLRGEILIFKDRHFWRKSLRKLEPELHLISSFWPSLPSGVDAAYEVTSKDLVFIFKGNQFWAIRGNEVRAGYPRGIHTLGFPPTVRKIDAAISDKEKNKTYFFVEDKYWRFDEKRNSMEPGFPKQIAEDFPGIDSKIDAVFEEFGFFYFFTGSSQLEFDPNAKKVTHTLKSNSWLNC
# Procedure, shortened: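 Fluorescent substrate turnover by recombinant MMP3 read after 1 h, signal loss scored against DMSO. Compounds first run in duplicate at 25 uM single dose, then actives confirmed by concentration series.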
# [8] = molecular target: human Matrix Metalloproteinase-9 (MMP9), MMP9 (gene 4318) (UniProt P14780); assay: NVS_ENZ_hMMP9: NovaScreen (NVS) Enzymatic Assay for human Matrix Metalloproteinase-9 (MMP9) (AID 2283190);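 further: cell-free recombinant MMP9 protease activity read by fluorescent substrate signal; active means inhibition seen as loss of fluorescence signal versus DMSO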
# Chain of human Matrix Metalloproteinase-9 (MMP9), MMP9 (gene 4318) (P14780 whole entry, looked up): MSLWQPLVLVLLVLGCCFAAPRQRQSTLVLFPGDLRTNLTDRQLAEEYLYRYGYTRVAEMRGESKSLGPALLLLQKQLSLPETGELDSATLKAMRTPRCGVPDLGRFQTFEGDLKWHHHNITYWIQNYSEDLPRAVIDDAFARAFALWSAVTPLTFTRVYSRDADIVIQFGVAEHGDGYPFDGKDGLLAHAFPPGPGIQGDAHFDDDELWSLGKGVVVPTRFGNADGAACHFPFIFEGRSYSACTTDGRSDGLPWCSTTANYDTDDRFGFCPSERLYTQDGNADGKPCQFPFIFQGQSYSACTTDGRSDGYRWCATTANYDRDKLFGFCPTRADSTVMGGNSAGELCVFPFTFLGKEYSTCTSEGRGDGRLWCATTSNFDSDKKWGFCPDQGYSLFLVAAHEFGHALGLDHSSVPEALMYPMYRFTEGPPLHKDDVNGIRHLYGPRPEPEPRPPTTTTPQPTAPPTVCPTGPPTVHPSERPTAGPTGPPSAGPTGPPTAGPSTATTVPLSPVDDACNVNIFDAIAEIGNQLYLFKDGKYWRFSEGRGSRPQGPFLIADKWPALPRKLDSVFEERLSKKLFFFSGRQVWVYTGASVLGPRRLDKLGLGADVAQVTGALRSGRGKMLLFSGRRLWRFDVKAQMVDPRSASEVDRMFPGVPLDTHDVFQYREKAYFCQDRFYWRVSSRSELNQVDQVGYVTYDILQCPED
# Procedure, shortened: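 Cell-free fluorescence-intensity enzyme activity assay using extracted protein, read 1 h after dosing. Loss of signal versus DMSO baseline indicates inhibition; primary screen in duplicate at 25 uM, actives followed up in concentration series.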
# [9] = molecular target: Histone deacetylase 3 (Homo sapiens) (UniProt O15379); assay: NVS_ENZ_hHDAC3: NovaScreen (NVS) Enzymatic Assay for human Histone Deacetylase 3 (HDAC3) (AID 2283163)
# Procedure, shortened: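 Cell-free enzyme format: loss of fluorescent product after mobility-shift separation, 1 h incubation, recombinant human HDAC3. Single 25 uM duplicate screen first, then concentration series to a 50 uM top for hits; DMSO as baseline.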
# [10] = molecular target: human FYN Proto-Oncogene, Src family Tyrosine Kinase (Fyn), FYN (gene 2534) (UniProt P06241); assay: NVS_ENZ_hFyn: NovaScreen (NVS) Enzymatic Assay for human FYN Proto-Oncogene, Src family Tyrosine Kinase (Fyn) (AID 2283161)
# Chain of human FYN Proto-Oncogene, Src family Tyrosine Kinase (Fyn), FYN (gene 2534) (P06241 whole entry, looked up): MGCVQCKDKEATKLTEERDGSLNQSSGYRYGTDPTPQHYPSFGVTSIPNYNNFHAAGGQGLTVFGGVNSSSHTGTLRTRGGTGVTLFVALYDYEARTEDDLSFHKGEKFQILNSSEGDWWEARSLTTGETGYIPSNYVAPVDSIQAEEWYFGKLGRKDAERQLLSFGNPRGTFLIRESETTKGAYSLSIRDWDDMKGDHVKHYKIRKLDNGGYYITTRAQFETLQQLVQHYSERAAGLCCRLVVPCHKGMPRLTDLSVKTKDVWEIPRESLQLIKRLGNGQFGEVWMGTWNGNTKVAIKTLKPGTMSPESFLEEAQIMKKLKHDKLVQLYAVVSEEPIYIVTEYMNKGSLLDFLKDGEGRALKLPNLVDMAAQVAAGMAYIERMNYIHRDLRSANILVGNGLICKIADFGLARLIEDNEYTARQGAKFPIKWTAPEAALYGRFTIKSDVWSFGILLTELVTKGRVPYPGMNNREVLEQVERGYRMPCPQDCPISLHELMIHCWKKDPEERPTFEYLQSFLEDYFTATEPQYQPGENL
# Procedure, shortened: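 Cell-free kinase activity read by fluorescence after mobility-shift separation of substrate and product, 1 h post-dose. Initial single concentration 25 uM in duplicate, then concentration-response follow-up; DMSO baseline.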
# [11] = molecular target: human LYN Proto-Oncogene, Src family Tyrosine Kinase (LynA), LYN (gene 4067) (UniProt P07948); assay: NVS_ENZ_hLynA: NovaScreen (NVS) Enzymatic Assay for human LYN Proto-Oncogene, Src family Tyrosine Kinase (LynA) (AID 2283173)
# Procedure, shortened: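 Recombinant kinase with fluorescent substrate; product separated from substrate by electrophoretic mobility shift and read 1 h after dosing. Duplicate screen at 25 uM, then concentration-response up to 50 uM; activity scored as signal loss against DMSO.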
# [12] = molecular target: human Phosphodiesterase 4A1 (PDE4A1), PDE4A (gene 5141) (UniProt P27815); assay: NVS_ENZ_hPDE4A1: NovaScreen (NVS) Enzymatic Assay for human Phosphodiesterase 4A1 (PDE4A1) (AID 2283191)
# Chain of human Phosphodiesterase 4A1 (PDE4A1), PDE4A (gene 5141) (P27815 whole entry, looked up): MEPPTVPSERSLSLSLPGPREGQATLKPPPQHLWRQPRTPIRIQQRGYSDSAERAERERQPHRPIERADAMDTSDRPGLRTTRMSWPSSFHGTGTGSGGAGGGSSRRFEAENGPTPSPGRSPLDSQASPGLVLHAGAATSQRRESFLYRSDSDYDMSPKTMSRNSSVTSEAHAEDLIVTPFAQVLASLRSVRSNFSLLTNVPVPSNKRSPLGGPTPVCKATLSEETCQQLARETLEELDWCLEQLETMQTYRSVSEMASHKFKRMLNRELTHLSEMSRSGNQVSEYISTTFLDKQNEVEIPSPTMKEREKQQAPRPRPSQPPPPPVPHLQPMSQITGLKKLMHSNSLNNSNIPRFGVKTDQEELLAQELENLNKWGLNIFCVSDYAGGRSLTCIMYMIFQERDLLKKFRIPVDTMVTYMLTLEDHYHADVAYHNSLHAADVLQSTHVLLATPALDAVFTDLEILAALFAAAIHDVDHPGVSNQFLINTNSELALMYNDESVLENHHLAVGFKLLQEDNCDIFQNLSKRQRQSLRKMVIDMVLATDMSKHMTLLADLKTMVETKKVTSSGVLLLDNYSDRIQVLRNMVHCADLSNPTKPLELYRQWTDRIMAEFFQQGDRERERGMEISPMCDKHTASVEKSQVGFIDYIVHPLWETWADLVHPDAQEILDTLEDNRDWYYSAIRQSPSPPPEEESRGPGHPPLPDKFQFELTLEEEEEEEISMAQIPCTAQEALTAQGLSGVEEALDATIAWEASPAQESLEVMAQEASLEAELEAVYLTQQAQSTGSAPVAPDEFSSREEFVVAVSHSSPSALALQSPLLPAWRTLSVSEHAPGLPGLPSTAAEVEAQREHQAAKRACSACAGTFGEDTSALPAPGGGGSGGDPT
# Procedure, shortened: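 Fluorescent substrate turnover by recombinant PDE4A1 read after 1 h by mobility-shift separation. Primary duplicate screen at 25 uM; hits retested in concentration series with a 50 uM maximum, relative to DMSO.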
# [13] = molecular target: human Phosphodiesterase 5 (PDE5), PDE5A (gene 8654) (UniProt O76074); assay: NVS_ENZ_hPDE5: NovaScreen (NVS) Enzymatic Assay for human Phosphodiesterase 5 (PDE5) (AID 2283194)
# Procedure, shortened: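 Screening began in duplicate at 25 uM, with actives taken into concentration-response. Enzyme activity of recombinant PDE5 toward its substrate was measured at 1 h by fluorescence mobility-shift detection, relative to DMSO controls.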
# [14] = molecular target: human Phosphodiesterase 10 (PDE10), PDE10A (gene 10846) (UniProt Q9Y233); assay: NVS_ENZ_hPDE10: NovaScreen (NVS) Enzymatic Assay for human Phosphodiesterase 10 (PDE10) (AID 2283195)
# Procedure, shortened: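 Fluorescence readout after mobility-shift separation of substrate and product, 1 h reaction with recombinant human enzyme. Single-concentration duplicates at 25 uM, then concentration-response up to 50 uM for chemicals reaching threshold; DMSO baseline.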
# [15] = molecular target: human Mitogen- and Stress-activated Protein Kinase-1 (Msk1), RPS6KA5 (gene 9252) (UniProt O75582); assay: NVS_ENZ_hMsk1: NovaScreen (NVS) Enzymatic Assay for human Mitogen- and Stress-activated Protein Kinase-1 (Msk1) (AID 2283187)
# Chain of human Mitogen- and Stress-activated Protein Kinase-1 (Msk1), RPS6KA5 (gene 9252) (O75582 whole entry, looked up): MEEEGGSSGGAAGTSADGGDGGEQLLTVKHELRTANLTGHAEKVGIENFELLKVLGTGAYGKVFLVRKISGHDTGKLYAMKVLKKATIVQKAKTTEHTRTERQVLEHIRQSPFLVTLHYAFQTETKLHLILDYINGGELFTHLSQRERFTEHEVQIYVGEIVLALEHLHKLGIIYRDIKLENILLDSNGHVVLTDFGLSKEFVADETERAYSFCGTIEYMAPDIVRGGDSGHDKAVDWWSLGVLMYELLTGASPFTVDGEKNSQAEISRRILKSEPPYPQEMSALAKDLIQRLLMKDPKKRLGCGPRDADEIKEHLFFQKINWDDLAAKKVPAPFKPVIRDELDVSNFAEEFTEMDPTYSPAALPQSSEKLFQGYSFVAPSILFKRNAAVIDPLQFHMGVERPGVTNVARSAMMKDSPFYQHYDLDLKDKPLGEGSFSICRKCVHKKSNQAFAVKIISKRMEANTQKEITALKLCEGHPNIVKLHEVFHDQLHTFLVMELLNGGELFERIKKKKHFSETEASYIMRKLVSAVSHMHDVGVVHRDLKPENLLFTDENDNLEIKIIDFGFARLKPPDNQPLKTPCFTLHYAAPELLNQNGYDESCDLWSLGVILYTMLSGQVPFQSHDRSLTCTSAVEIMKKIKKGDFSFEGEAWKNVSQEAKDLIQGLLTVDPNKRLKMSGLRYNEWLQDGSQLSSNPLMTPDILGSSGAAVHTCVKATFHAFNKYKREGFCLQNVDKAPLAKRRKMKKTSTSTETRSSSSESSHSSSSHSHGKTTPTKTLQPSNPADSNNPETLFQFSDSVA
# Procedure, shortened: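 Chemicals first run in duplicate at 25 uM, with actives followed up in singleton concentration series to 50 uM maximum. Enzyme activity came from substrate/product mobility-shift separation with fluorescence detection after 1 h incubation of the recombinant protein.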
# [16] = molecular target: cAMP-dependent protein kinase catalytic subunit alpha (Homo sapiens) (UniProt P17612); assay: NVS_ENZ_hPKA: NovaScreen (NVS) Enzymatic Assay for human Protein Kinase A (PKA) (AID 2283192)
# Procedure, shortened: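 Cell-free kinase activity read by fluorescence after mobility-shift separation of substrate and product, 1 h post-dosing. Single-concentration duplicate screen (25 uM) preceded singleton concentration series (top 50 uM); loss of signal versus DMSO.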
# [17] = molecular target: human MAP Kinase-Activated Protein Kinase 2 (MAPKAPK2), MAPKAPK2 (gene 9261) (UniProt P49137); assay: NVS_ENZ_hMAPKAPK2: NovaScreen (NVS) Enzymatic Assay for human MAP Kinase-Activated Protein Kinase 2 (MAPKAPK2) (AID 2283178)
# Procedure, shortened: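 Chemicals screened in duplicate at 25 uM, then to 50 uM top concentration in concentration-response, against recombinant human MAPKAPK2; substrate conversion read 1 hr post-dosing by fluorescence after electrophoretic mobility-shift separation, loss-of-signal relative to DMSO.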
# [18] = molecular target: human Matrix Metalloproteinase-7 (MMP7), MMP7 (gene 4316) (UniProt P09237); assay: NVS_ENZ_hMMP7: NovaScreen (NVS) Enzymatic Assay for human Matrix Metalloproteinase-7 (MMP7) (AID 2283183)
# Chain of human Matrix Metalloproteinase-7 (MMP7), MMP7 (gene 4316) (P09237 whole entry, looked up): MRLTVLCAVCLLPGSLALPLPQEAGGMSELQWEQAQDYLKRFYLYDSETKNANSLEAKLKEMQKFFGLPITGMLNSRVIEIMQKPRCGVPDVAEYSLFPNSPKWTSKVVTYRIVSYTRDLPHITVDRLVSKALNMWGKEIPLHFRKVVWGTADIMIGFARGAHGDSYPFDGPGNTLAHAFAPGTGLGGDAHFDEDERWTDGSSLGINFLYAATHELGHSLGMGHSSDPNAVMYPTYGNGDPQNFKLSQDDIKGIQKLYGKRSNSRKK
# Procedure, shortened: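 Compounds first tested at 25 uM in duplicate, then at up to 50 uM in concentration series if active. Protease activity measured by fluorescence intensity 1 h after dosing, with fitting relative to DMSO.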
# [19] = molecular target: human Phosphoinositide 3-kinase alpha (PI3Ka), PIK3CA (gene 5290) (UniProt P42336); assay: NVS_ENZ_hPI3Ka: NovaScreen (NVS) Enzymatic Assay for human Phosphoinositide 3-kinase alpha (PI3Ka) (AID 2283196)
# Procedure, shortened: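 Enzyme activity as fluorescence after mobility-shift separation of substrate and product, 1 h reaction, recombinant human PI3Kα; concentration-response to 50 uM max for chemicals passing a 25 uM duplicate screen.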
# [20] = molecular target: human Protein Phosphatase, Mg2+/Mn2+ Dependent 1A (PPM1A), PPM1A (gene 5494) (UniProt P35813); assay: NVS_ENZ_hPPM1A: NovaScreen (NVS) Enzymatic Assay for human Protein Phosphatase, Mg2+/Mn2+ Dependent 1A (PPM1A) (AID 2283198)
# Procedure, shortened: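 Primary screen in duplicate at 25 uM, with actives then titrated to a maximum of 50 uM. Recombinant PPM1A dephosphorylation of fluorescent substrate measured at 1 h, with substrate and product separated by mobility shift; inhibition fitted against DMSO.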
smiles,measurement,setting,value
N#C[C@@H]1CC(F)(F)CN1C(=O)CNC1CC2CCC(C1)N2c1ncccn1 (some centres undefined),outcome,[1],inactive
same,outcome,[2],inactive
same,outcome,[3],inactive
same,outcome,[4],inactive
Cc1oc(-c2ccccc2)nc1CCOc1ccc(C[C@H](Nc2ccccc2C(=O)c2ccccc2)C(=O)O)cc1,outcome,[1],inactive
same,AC50,[5],7.33 µM (active)
same,AC50,[6],16.1 µM (active)
same,outcome,[7],inactive
same,AC50,[8],11.9 µM (active)
Nc1cccc2c(N)cccc12,outcome,[9],inactive
ClC1=C(Cl)C(Cl)(Cl)C(Cl)=C1Cl,outcome,[1],inactive
CCN(CC)CCNc1ccc(CNC=O)c2sc3ccc(OC)cc3c(=O)c12,AC50,[10],2.1 µM (active)
same,outcome,[2],inactive
same,outcome,[11],inactive
same,outcome,[8],inactive
same,AC50,[12],11.8 µM (active)
same,AC50,[13],6.82 µM (active)
same,AC50,[14],2.06 µM (active)
same,outcome,[4],inactive
Cc1cc(CCN2CCN(c3nsc4ccccc34)CC2)cc2c1NC(=O)CC2(C)C,outcome,[1],inactive
same,outcome,[12],inactive
same,AC50,[13],25.6 µM (active)
same,AC50,[14],25 µM (active)
CCCCCCCCC(=O)O,outcome,[1],inactive
CC(C)(C)c1cc(C(C)(C)C)c(O)c(C(C)(C)C)c1,outcome,[1],inactive
CCCCCCCC(=O)O,outcome,[10],inactive
same,outcome,[11],inactive
same,outcome,[3],inactive
same,outcome,[15],inactive
same,outcome,[16],inactive
same,outcome,[13],inactive
CC(C)(C)c1ccc(O)c(C(C)(C)C)c1,outcome,[1],inactive
CCCCCCCCOC(=O)CCCCCCCCC(=O)OCCCCCCCC,outcome,[1],inactive
O=[N+]([O-])c1ccc(O)cc1,outcome,[1],inactive
same,outcome,[17],inactive
same,outcome,[18],inactive
COCC(C)OCC(C)O (centres undefined),outcome,[1],inactive
same,outcome,[18],inactive
same,outcome,[15],inactive
same,outcome,[19],inactive
CCC(=C(c1ccc(O)cc1)c1ccc(OCCN(C)C)cc1)c1ccccc1,outcome,[10],inactive
O=c1c(-c2ccc(O)cc2)coc2cc(O)ccc12,outcome,[1],inactive
CCCCCCCCCCCCc1ccccc1S(=O)(=O)O,AC50,[1],14.2 µM (active)
same,AC50,[2],29.6 µM (active)
same,AC50,[3],18 µM (active)
same,AC50,[17],26.5 µM (active)
same,AC50,[5],31.8 µM (active)
same,AC50,[7],18.2 µM (active)
same,AC50,[15],16.8 µM (active)
same,AC50,[20],30.2 µM (active)
Oc1cccc(O)c1,outcome,[1],inactive
O=C(O)Cc1cc(I)c(Oc2cc(I)c(O)c(I)c2)c(I)c1,outcome,[10],inactive
same,outcome,[1],inactive
same,outcome,[2],inactive
same,outcome,[3],inactive
same,AC50,[12],0.0269 µM (active)
same,outcome,[16],inactive
same,AC50,[13],9.05 µM (active)
same,AC50,[14],8.91 µM (active)
CCOC(=O)CC(O)(CC(=O)OCC)C(=O)OCC,outcome,[1],inactive
O=C(O)c1ccccc1C(c1ccc(O)cc1)c1ccc(O)cc1,outcome,[3],inactive
CCc1nn(C2CCCCC2)c2cc(C3(C#N)CCC(C(=O)O)CC3)ccc12 (centres undefined),AC50,[5],19.4 µM (active)
same,outcome,[14],inactive
CC[C@H](c1ccc(O)cc1)[C@@H](CC)c1ccc(O)cc1,outcome,[18],inactive
c1ccc2cc3c(ccc4ccccc43)cc2c1,outcome,[18],inactive
CN1CCN(c2ccccc2/C=C2\SCCN(c3ccc(Cl)c(Cl)c3)C2=O)CC1,outcome,[6],inactive
CC(C)CCCCCCOC(=O)CCCCC(=O)OCCCCCCC(C)C,outcome,[7],inactive
CCCOc1sc(C(=O)N2CCC(c3cc(CN)ccc3F)CC2)c(C)c1Br,outcome,[7],inactive
same,outcome,[16],inactive
CC(C)(C)CC(C)(C)c1ccc(O)c(-n2nc3ccccc3n2)c1,outcome,[15],inactive
CCCCCCCCCCCCCC[N+](C)(C)C,outcome,[8],inactive
same,outcome,[14],inactive
same,AC50,[19],8.66 µM (active)
NC(=O)N1C(=O)C(C(=O)c2cc(Cl)cs2)c2cc(F)c(Cl)cc21 (centres undefined),AC50,[16],25 µM (active)
